Reference: PubChem BioAssay AID1159580 (chemical genetic matrix, 2015)
About 2,000 (36%) of roughly 5,500 compounds were called active. About 18% were inconclusive and are not listed. Cut-off read from the data, not from the text of the source: active = normalized growth mostly below about 0.91 (no sharp cut-off); inconclusive = no clear call, values can overlap the other calls; inactive = mostly above about 0.92. This is one part of the list.

Experiment: chemical genetic growth profiling, strain panel (AID 1159580);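 note: tested at 20 µM; growth read once vehicle control cultures reached saturation at 30 °C; 1 = growth at the plate median or of vehicle wells; lower values mean less growth of the strain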
Details: S. cerevisiae deletion strains, growth OD
[1] = locus YAL040C, strain CLN3, stronger effect = lower value
[2] = locus YER002W, strain NOP16, stronger effect = lower value
[3] = locus YGR229C, strain SMI1, stronger effect = lower value
[4] = locus YNL175C, strain NOP13, stronger effect = lower value
[5] = locus YNL197C, strain WHI3, stronger effect = lower value
[6] = locus YNL224C, strain SQS1, stronger effect = lower value
[7] = locus YOR083W, strain WHI5 (second series), stronger effect = lower value

Measured: normalized growth

CC(C)CSc1nnc(CSCc2nc(-c3ccc(Cl)cc3)cs2)n1C
inactive: locus YAR019C, strain CDC15, stronger effect = lower value 0.979 | locus YBL105C, strain PKC1, stronger effect = lower value 0.964 | locus YBR135W, strain CKS1, stronger effect = lower value 0.968 | locus YBR136W, strain MEC1, stronger effect = lower value 0.964 | locus YBR160W, strain CDC28, stronger effect = lower value 0.97 | locus YDL017W, strain CDC7, stronger effect = lower value 0.974 | locus YDL028C, strain MPS1, stronger effect = lower value 0.966 | locus YDL101C, strain DUN1, stronger effect = lower value 0.958 | locus YDL108W, strain KIN28, stronger effect = lower value 0.96 | locus YDL132W, strain cdc53, stronger effect = lower value 0.961 | locus YDL214C, strain PRR2, stronger effect = lower value 0.94 | locus YDR052C, strain DBF4, stronger effect = lower value 0.974 | locus YDR054C, strain cdc34, stronger effect = lower value 0.968 | locus YDR226W, strain ADK1, stronger effect = lower value 0.974 | locus YDR477W, strain SNF1, stronger effect = lower value 0.965 | locus YER123W, strain YCK3, stronger effect = lower value 0.913 | locus YER133W, strain GLC7, stronger effect = lower value 0.954 | locus YFL009W, strain cdc4, stronger effect = lower value 0.976 | locus YFL029C, strain CAK1, stronger effect = lower value 0.973 | locus YFR003C, strain YPI1, stronger effect = lower value 0.965 | locus YFR019W, strain FAB1, stronger effect = lower value 0.946 | locus YFR028C, strain CDC14, stronger effect = lower value 0.97 | locus YGR040W, strain KSS1, stronger effect = lower value 0.931 | locus YGR052W, strain FMP48, stronger effect = lower value 0.979 | locus YGR092W, strain DBF2, stronger effect = lower value 0.981 | locus YHR030C, strain SLT2, stronger effect = lower value 1.03 | locus YHR079C, strain IRE1, stronger effect = lower value 1.06 | locus YHR082C, strain KSP1, stronger effect = lower value 1.03 | locus YHR205W, strain SCH9, stronger effect = lower value 0.988 | locus YIL147C, strain SLN1, stronger effect = lower value 0.962 | locus YJL095W, strain BCK1, stronger effect = lower value 0.956 | locus YJL128C, strain PBS2, stronger effect = lower value 0.929 | locus YJL157C, strain FAR1, stronger effect = lower value 0.956 | locus YJR016C, strain ILV3, stronger effect = lower value 0.971 | locus YJR066W, strain TOR1 (second series), stronger effect = lower value 0.961 | locus YJR066W, strain TOR1, stronger effect = lower value 1.05 | locus YKL048C, strain ELM1, stronger effect = lower value 0.954 | locus YKL067W, strain YNK1, stronger effect = lower value 0.95 | locus YKL101W, strain HSL1, stronger effect = lower value 0.925 | locus YKL193C, strain SDS22, stronger effect = lower value 0.971 | locus YKL203C, strain TOR2, stronger effect = lower value 1.02 | locus YLR113W, strain HOG1, stronger effect = lower value 0.865 | locus YLR133W, strain CKI1, stronger effect = lower value 0.927 | locus YLR403W, strain SFP1, stronger effect = lower value 0.948 | locus YML070W, strain DAK1, stronger effect = lower value 0.929 | locus YMR001C, strain CDC5, stronger effect = lower value 0.973 | locus YMR205C, strain PFK2 (second series), stronger effect = lower value 0.961 | locus YMR277W, strain FCP1, stronger effect = lower value 0.966 | locus YNL006W, strain LST8, stronger effect = lower value 0.979 | locus YNL020C, strain ARK1, stronger effect = lower value 0.941 | locus YNL161W, strain CBK1, stronger effect = lower value 0.973 | locus YNL183C, strain NPR1, stronger effect = lower value 1.01 | locus YNL207W, strain RIO2, stronger effect = lower value 0.967 | locus YNL222W, strain SSU72, stronger effect = lower value 0.972 | locus YNL307C, strain MCK1 (second series), stronger effect = lower value 0.974 | locus YOL078W, strain AVO1, stronger effect = lower value 0.964 | locus YOL136C, strain PFK27, stronger effect = lower value 0.882 | locus YOR061W, strain CKA2, stronger effect = lower value 0.939 | locus YOR119C, strain RIO1, stronger effect = lower value 1.01 | locus YOR231W, strain MKK1, stronger effect = lower value 0.944 | locus YOR329C, strain SCD5, stronger effect = lower value 0.974 | locus YPL031C, strain PHO85, stronger effect = lower value 0.95 | locus YPL153C, strain RAD53, stronger effect = lower value 0.96 | locus YPL204W, strain HRR25, stronger effect = lower value 0.917 | locus YPL209C, strain IPL1, stronger effect = lower value 0.974 | locus YPL256C, strain CLN2, stronger effect = lower value 0.999 | locus YPR025C, strain CCL1, stronger effect = lower value 0.969 | locus YPR106W, strain ISR1, stronger effect = lower value 0.962 | locus YPR111W, strain DBF20, stronger effect = lower value 0.95 | strain NNK1, stronger effect = lower value 0.966 | strain TSCII, stronger effect = lower value 0.969

CC1(NCC(O)COc2cccc3[nH]ccc23)CCC(C(C)(C)NC(=O)CBr)CC1 (configuration not stated)
inactive: [1] 1.04 | locus YCL061C, strain MRC1 (second series), stronger effect = lower value 0.993 | locus YDR363W, strain ESC2, stronger effect = lower value 1.03 | [2] 1.03 | locus YGR078C, strain PAC10, stronger effect = lower value 1 | [3] 0.997 | locus YMR307W, strain GAS1, stronger effect = lower value 0.99 | [4] 1.02 | [5] 1.02 | [6] 1.06 | locus YNL322C, strain KRE1, stronger effect = lower value 0.973 | [7] 1.02 | locus YPL055C, strain LGE1, stronger effect = lower value 0.968 | locus YPL241C, strain CIN2, stronger effect = lower value 1

C=CCc1ccccc1OCC(O)CN[C@]1(C)CCC[C@H](C(C)(C)NC(=O)CBr)C1 (some centres not stated)
inactive: [1] 1.01 | [2] 1.02 | [3] 1.01 | [4] 1.08 | [5] 1.03 | [6] 1.02 | [7] 1.09
